# Measurements: PubChem BioAssay AID651871 (Sanford-Burnham Center for Chemical Genomics, 2012)
# “And” between values parts separate entries of the source, which are not always exact repeats. Equal values may be shown once.
# Tested on: HL-1
# Experiment: protection of cardiomyocytes from stress damage, SAR follow-up, cell-based, panel, H9c2 and HL-1, ATP luminescence, set 2 (AID 651871);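 note: cells exposed to stressor for 2 h before ATP readout; reference of the scale not given here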
# Conditions: H9c2/HL-1 cardiomyocytes, H2O2 oxidative stress; with H2O2, run 3, at 79 µM (top of the series)
row,Compound,activity (protection/inhibition)
1,CCOC(=O)c1cccc(NC(=O)CNC(=O)c2cc(-c3cc(OC)c(OC)c(OC)c3)nc3ccccc23)c1,48.4%
2,COc1ccc2c(c1OC)C(=O)N1c3ccccc3C(=O)N(Cc3cccc(Cl)c3Cl)C21 (centres undefined),5.43% and -7.46% and 6.3%
3,COc1ccc2nc(-c3cc(OC)c(OC)c(OC)c3)cc(C(=O)NCC(=O)Nc3ccc(C(C)=O)cc3)c2c1,19.5% and 32.9%
4,COc1cc(-c2cc(C(=O)Nc3cccc(C(=O)NCc4ccccc4)c3)c3ccccc3n2)cc(OC)c1OC,14.7%
